# Experimental data reported in PubChem BioAssay AID504832 (National Center for Advancing Translational Sciences (NCATS), 2011).
# Screen size: about 310,000 compounds; about 18,000 (5.8%) were called active. About 22% were inconclusive and are not listed. Calls come from the whole dose curve; as a rule, active = well fitted inhibition curve with a large enough effect; inconclusive = small, poorly fitted or top-dose-only effect, or another doubt; inactive = no such curve, though single readings can be large or run the other way. Shown is part of a subset that was picked to be rich in actives. A call without a number means that no potency is given here.
# Test: Primary qHTS for delayed death inhibitors of the malarial parasite plastid, 48 hour incubation
# Settings: P. falciparum luciferase growth in erythrocytes; series mostly up to 28.7 µM
# Summary of the method: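 Luciferase-expressing parasites in RBCs, 2% Hct / 0.1% parasitemia final; RPMI 1640 + 0.5% Albumax; 37 C, 5% CO2, one generation; luminescence read-out, lower signal = inhibition.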
# Potency is the fitted concentration of half-maximal effect.
Compound,"activity change, negative = inhibition",Potency
CCOC(=O)C1=C(C)NC(=S)NC1c1cccs1 (centres undefined),–,inactive
CCN1C(=NCCc2cccnc2)N[C@@H](c2ccccc2)[C@H](C(=O)OC)[C@H]1C,–,inactive
OC(CNCc1ccc2c(c1)OCO2)COc1ccccc1 (centres undefined),–,3.29 µM (active)
CC1CC(=O)Nc2ccccc2N1S(=O)(=O)c1cccs1 (centres undefined),–,inactive
CCc1ccc(Nc2n[n+](-c3ccccc3)c(-c3cccc(Cl)c3Cl)s2)cc1,–,4.15 µM (active)
O=C(c1ccc(OC2CCN(C/C=C/c3ccc(F)cc3)CC2)cc1)N1CCCCC1,–,11.7 µM (active)
O=C(c1cn(-c2ccccc2)nc1-c1cccnc1)N1CCN(S(=O)(=O)c2ccccc2F)CC1,–,11.7 µM (active)
Cc1ccc(S(=O)(=O)Nc2nc(C)cc(N/N=C/c3ccc(O)cc3)n2)cc1,–,inactive
O=c1[nH]c(N2CCOCC2)nc2ccccc12,–,inactive
Cc1cccn2c(=O)c(/C=C(\C#N)S(=O)(=O)c3ccc(Cl)cc3)c(N3CCC(C(N)=O)CC3)nc12,–,inactive
COc1ccccc1CN1CCN(C(c2ccccc2)c2ccccc2)CC1,–,13.1 µM (active)
N#CCSc1nc(-c2ccccc2)nc2ccc(F)cc12,–,inactive
C=CCn1c(SCC(=O)NC(=O)Cc2ccccc2)nc2ccccc2c1=O,–,inactive
CCOc1cc(N2CCOCC2)c(OCC)cc1NC(=O)COc1cccc2cccnc12,–,3.29 µM (active)
Cc1nc2nc(C)c(NS(=O)(=O)c3ccc(C(C)(C)C)cc3)c(=O)n2[nH]1,–,inactive
COc1ccc(-c2[nH]ncc2CN(C)Cc2cccnc2)c(F)c1,–,inactive
Cc1ccc(OCC(=O)Nc2ccc(C(=O)O)cc2NC(=O)COc2ccc(C)c(C)c2)cc1C,–,inactive
Cc1cc(NC(=O)CSc2nc3c(cc2C#N)CCCCC3)no1,–,inactive
Cc1cc(C)nc(N/N=C/c2ccc([N+](=O)[O-])o2)n1,-1.43% [at 0.00184 µM] (inactive),–
COc1cc(C(=O)Nc2oc(-c3ccccc3)c(-c3ccccc3)c2C#N)cc(OC)c1OC,–,inactive
CC(C)(C)NC(=O)C(=O)NN=C1CCCCCCC1,–,inactive
COc1ccc(C(=O)CCC(=O)Nc2ccc(Cl)cc2)cc1,–,inactive
Cc1nc2ccccc2c(=O)n1Cc1ccc([N+](=O)[O-])cc1,–,inactive
CC(C)NC(=O)COCc1cc(-c2ccc3c(c2)OCO3)on1,–,inactive
C=CCC1(C#N)C(=S)NC(C)=C(C(=O)OCC)C1c1ccccc1 (centres undefined),–,1.47 µM (active)

Compound,"activity change, negative = inhibition",Potency
COC(=O)C(C)Oc1ccc2c(c1)O/C(=C\c1cccc(Br)c1)C2=O (centres undefined),–,13.1 µM (active)
CCOC(=O)N1CCN(S(=O)(=O)N2CCCC(C(=O)NCCCN3CCC(C)CC3)C2)CC1 (centres undefined),–,inactive
CN1CCN(CCCCOc2cccc3ccccc23)CC1,–,inactive
COc1ccccc1C(=O)N/C(=C/c1ccc2c(c1)OCO2)C(=O)Nc1cccc(C(=O)O)c1,–,inactive
COc1cc2c(C(=O)O)c(C)n(C)c2c2ccccc12,15.4% [at 0.00184 µM] (inactive),–
COc1ccc(CCNC(=O)C2CCCN(S(=O)(=O)c3ccc(OC)cc3)C2)cc1 (centres undefined),–,9.28 µM (active)
CCCCC(=O)Nc1nnc(S(=O)(=O)N(C)Cc2ccco2)s1,–,inactive
COc1ccc(-n2nnnc2SCc2nc(N)nc(N3CCOCC3)n2)cc1,–,inactive
Cc1onc(-c2c(Cl)cccc2Cl)c1C(=O)NNC(=O)c1c(-c2c(Cl)cccc2Cl)noc1C,–,8.28 µM (active)
COC(=O)C1CCCCN1C(=O)c1ccc(OC2CCN(C(C)=O)CC2)c(OC)c1 (centres undefined),–,inactive
COC(=O)Cn1c(O)c(N=NC(=O)OC)c2ccccc21,–,inactive
Cn1c(Cc2cccs2)nnc1SCC(=O)Nc1ccccc1,–,inactive
CC(C)NS(=O)(=O)c1ccc(OCC(=O)NC2CCCCCC2)cc1,–,inactive
CCN(CC)S(=O)(=O)c1cc(C(=O)Nc2cc(S(=O)(=O)N3CCOCC3)ccc2N2CCCC2)ccc1F,–,7.38 µM (active)
Cc1cccn2c(=O)c3cc(C(=O)NCCN4CCOCC4)c(=N)n(Cc4cccnc4)c3nc12,–,inactive
Cc1ccc(-c2csc(NNC(=O)c3ccccc3)n2)cc1,–,2.33 µM (active)
CCn1c(SCC(=O)NCc2ccco2)nnc1-c1ccc(N)cc1,–,inactive
Cc1cccc(NC(=O)C2CCN(C(=O)NC3CCCCC3)CC2)c1,–,inactive
O=C(CNC(=O)c1ccc(F)cc1)c1ccccc1,–,inactive
O=C(Nc1ccc(Cl)cc1)c1cccc(OC(=S)N2CCOCC2)c1,–,inactive
N#CCCN(C(=O)COC(=O)C1CCN(c2ccc(C(F)(F)F)cn2)CC1)c1ccc(F)cc1,–,inactive
CCOC(=O)CC1C(=O)NCCN1C(=O)COc1ccc(Br)cc1C (centres undefined),–,inactive
Cc1n[nH]c(=O)c2c(NC(=O)CSc3ccccc3F)oc(C)c12,–,inactive
CC1CC(=S)Nc2ccccc2N1Cc1ccccc1 (centres undefined),–,10.4 µM (active)
CCn1c(=S)sc2c(=O)n(CC(=O)Nc3cccc(Br)c3)c(C)nc21,–,inactive

Compound,"activity change, negative = inhibition",Potency
CCc1ccc(S(=O)(=O)N/N=C\c2ccc([N+](=O)[O-])o2)cc1,–,inactive
O=C(c1ccc(OC2CCN(Cc3ccccn3)CC2)cc1)N1CCCCCC1,–,inactive
CC1CCCN(C(=O)CN2C(=O)c3ccccc3S2(=O)=O)C1 (centres undefined),–,inactive
O=C1CN(C(=O)c2cc(F)cc(F)c2)c2ccccc2N1,–,inactive
O=C(C1=C[C@H](c2ccc(C(F)(F)F)cc2)C[C@H](OCc2ccc(CO)cc2)O1)N1CCN(Cc2ccccc2)CC1,–,3.7 µM (active)
Cc1nn(CC(=O)NCCc2ccccc2)c(=O)c2cc3occc3n12,–,inactive
O=C(NCCS(=O)(=O)N1CCN(c2ccc(F)cc2)CC1)c1ccc2c(c1)OCO2,–,inactive
CCOC(=O)c1c(NC(=O)C2(C)Cc3ccccc3C(=O)O2)sc2c1CCCC2 (centres undefined),–,inactive
CC(=O)Nc1nc(C)c(-c2csc(Nc3ccc(S(N)(=O)=O)cc3)n2)s1,–,inactive
Cc1ccc(S(=O)(=O)N2CCOCC2)cc1NC(=O)COC(=O)c1cnccn1,–,inactive
Cc1c(CN2CCC(n3nccc3NC(=O)CCc3ccccc3)CC2)cnn1C,–,inactive
CC(=O)N1CCCc2cc(S(=O)(=O)N3CCCC(C(=O)NCc4ccc(Cl)cc4)C3)ccc21 (centres undefined),–,inactive
C/C(CC(=O)Nc1ccc(N(C)C)cc1)=N\NC(=O)c1ccccc1F,–,inactive
Cc1cc2oc(=O)cc(CN3CCN(S(=O)(=O)c4cccs4)CC3)c2cc1C(C)C,–,10.4 µM (active)
COc1nc(N=C(N)N)nc2c(C)cccc12,–,1.65 µM (active)
CN(Cc1ccccc1)C(=O)CSc1nc2ccccc2[nH]1,–,inactive
O=C1CC(N2CCN(C(c3ccccc3)c3ccccc3)CC2)C(=O)N1 (centres undefined),–,inactive
CCOc1ccc2[nH]c(=O)c(CN(CCCO)S(=O)(=O)c3ccc(F)cc3)cc2c1,–,inactive
CCc1nnc(NC(=O)CSc2nc3ccccc3c(=O)n2CCCOC)s1,–,inactive
O=S(=O)(c1cccs1)N1CCN(CCOc2ccccc2)CC1,–,inactive
CC(C)=CCN1CCN(Cc2cc3ccccc3[nH]2)CC1CCO (centres undefined),–,inactive
CC(=O)Nc1c2c(nn1-c1ccc(C)cc1C)CS(=O)C2 (centres undefined),–,inactive
CCOc1ccccc1NC(=O)CCc1nnc2ccc(NCc3ccco3)nn12,–,inactive
O=C(N[C@@H](Cc1ccccc1)C(=O)OCc1ccccc1)c1nc[nH]c1C(=O)N[C@@H](Cc1ccccc1)C(=O)OCc1ccccc1,–,inactive
Cc1ccc(C)c(OCCC(=O)OCC(=O)N2CCN(c3ccccc3)CC2)c1,–,inactive

Compound,"activity change, negative = inhibition",Potency
CCn1c2ccccc2c2cc(NC(=O)COC(=O)c3ccccc3Br)ccc21,–,inactive
CC(=O)Nc1ccc(CN2CCC(Oc3ccc(C(=O)N4CCCC4)cc3)CC2)cc1,–,inactive
Cc1ccc(C(=O)N(CC(=O)NC2CCCC2)c2ccc(F)cc2)s1,–,inactive
Cc1ccn2c(=O)c(NC(=O)c3cccc4ccccc34)c(C)nc2c1,–,inactive
Cc1n[nH]c(=O)c2c1nnn2Cc1ccc(F)cc1,–,inactive
CCc1cc(=O)oc2c(C)c(OCC(=O)N3CC[C@@]4(O)CCCC[C@H]4C3)ccc12,–,inactive
Cc1ccc(NC(=O)C(CC(=O)O)C2CCCO2)c(C)c1 (centres undefined),–,inactive
O=C(Nc1ccc(S(=O)(=O)N2CCCCC2)cc1)C1CCN(C(=O)c2ccc(F)cc2)CC1,–,9.28 µM (active)
Cc1cc(C(=O)CCC(=O)NNC(=O)c2ccccc2O)c(C)s1,–,inactive
COc1ccc(/C=C/c2c(-c3cccc(C)c3)oc3ccc(-c4ccc5c(c4)OCO5)cc23)cc1,–,inactive
COc1ccc(CCNC(=O)CN2CCC(n3nnc4cc(F)ccc43)CC2)cc1OC,–,7.38 µM (active)
COc1ccccc1S(=O)(=O)c1c(C)cc(C)[nH]c1=O,–,inactive
COc1ccc(NS(=O)(=O)c2ccc3oc(SCC(N)=O)nc3c2)cc1,–,inactive
Cc1cccc(NS(=O)(=O)c2ccc([N+](=O)[O-])cc2)n1,–,inactive
CC(=O)N1c2ccc(S(=O)(=O)N(C)CC(=O)N(C)Cc3ccccc3)cc2CC1C (centres undefined),–,inactive
COc1ccc(CCn2c(=N)c(C(=O)NCc3ccco3)cc3c(=O)n4cccc(C)c4nc32)cc1,–,0.465 µM (active)
COc1ccc(S(=O)(=O)NCC(=O)NC2CC2)cc1OC,–,inactive
Cc1ccc(S(=O)(=O)N[C@@H](Cc2ccccc2)C(=O)N2CCC(C(=O)N[C@H](C(=O)O)C(C)O)CC2)cc1 (some centres undefined),–,inactive
CC(C)n1cnc2c(Nc3cccc(Cl)c3)nc(N(CCO)CCCO)nc21,–,7.38 µM (active)
O=C1CCCN1C(=O)COc1ccc([N+](=O)[O-])cc1,–,inactive
CC(=O)NCCc1ccc(S(=O)(=O)Nc2ccc(C)c(S(=O)(=O)N3CCOCC3)c2)cc1,–,inactive
CCN(CC)C(=O)COc1coc(CN2CCN(Cc3ccccc3)CC2)cc1=O,–,inactive
CCC(=O)Nc1cc(C(F)(F)F)ccc1N1CCCC1,–,inactive
COC(=O)c1cc(NS(=O)(=O)c2ccc3c(c2)c(=O)n(C)c(=O)n3C)cc(C(=O)OC)c1,–,inactive
